Bioassay records from PubChem BioAssay.
An excerpt weighted towards active compounds, which were near 2.3% of everything screened.
CHRM1 antagonist: human M1 muscarinic receptor antagonists, primary screen, CHO-K1 cells, Fluo-8 calcium fluorescence, 1536-well. inhibition, % at 3 µM. 1.3% of 360,000 active. CHO-K1 hM1, ACh EC80 antagonist. Muscarinic acetylcholine receptor M1 (Homo sapiens), P11229. AID 588852, 2011;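 active means percent inhibition above its own plate's cutoff, namely the mean of that plate's compound wells plus 3 SD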;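 further: peak over basal fluorescence ratio during 140 s after agonist addition; 0% = ACh EC80 plus DMSO and 100% = DMSO alone without agonist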
Target sequence (P11229 whole entry, looked up): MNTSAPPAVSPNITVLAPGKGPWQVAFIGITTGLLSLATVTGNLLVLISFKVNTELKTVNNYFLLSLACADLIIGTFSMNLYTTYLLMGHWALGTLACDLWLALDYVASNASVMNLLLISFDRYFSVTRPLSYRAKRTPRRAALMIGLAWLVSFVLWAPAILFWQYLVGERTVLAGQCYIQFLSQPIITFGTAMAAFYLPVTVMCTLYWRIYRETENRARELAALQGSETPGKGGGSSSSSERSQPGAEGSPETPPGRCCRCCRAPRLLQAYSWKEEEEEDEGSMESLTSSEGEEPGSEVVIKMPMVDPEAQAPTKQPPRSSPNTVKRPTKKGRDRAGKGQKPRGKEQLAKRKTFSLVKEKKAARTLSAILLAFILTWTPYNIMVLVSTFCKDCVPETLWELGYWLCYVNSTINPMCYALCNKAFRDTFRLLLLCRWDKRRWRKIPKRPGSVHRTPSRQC
CHO-K1 Ca ag: counter-screen for M1 agonists: effect in parental CHO-K1 cells; Fluo-8 calcium fluorescence; scaled to maximal ATP response, vehicle zero; activation, % at 3 µM; 0.48% of 360,000 active; AID 602248, 2012; in the data active means activation above about 15%;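 further: untransfected CHO-K1 host cells lacking M1 receptor as counterscreen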
CHRM1 agonist: human M1 muscarinic receptor agonists, primary screen, Fluo-8 calcium fluorescence, CHO-K1 cells, HTS; Muscarinic acetylcholine receptor M1 (Homo sapiens), P11229; CHO-K1 hM1, agonist mode; 0% DMSO, 100% acetylcholine EC100; activation, % at 3 µM; 0.33% of 360,000 active; AID 588814, 2011;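 active means activation above the run's mean compound activation plus 3 SD, cut at about 16% in these data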;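 further: peak over basal fluorescence ratio within a 140 s kinetic read after compound addition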
CHO-K1 Ca antag: M1 antagonist counterscreen hit in parental CHO-K1 cells; ATP-induced calcium, Fluo-8 fluorescence; inhibition, % at 3 µM; 0.6% of 360,000 active; AID 602250;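 active means inhibition above a per-plate cutoff, the plate's mean sample inhibition plus 3 SD, cut at about 24% in these data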;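 further: 0% = DMSO plus EC80 ATP and 100% = DMSO alone without ATP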
CHO-K1 Ca PAM: nonselective calcium activators in parental CHO-K1 cells, primary screen, counter-screen for M1 PAM project, cell-based, Fluo-8 calcium fluorescence, full deck, 1536-well. ATP EC20; 0% at ATP EC20, 100% at ATP max. activation, % at 3 µM. 0.02% of 360,000 active. AID 602247, 2012;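 active means activation above the run cutoff, the mean activation of all test compounds plus 3 SD, cut at about 40% in these data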;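 further: peak over basal fluorescence ratio in a 140 s read after ATP addition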
CHRM1 PAM: human M1 muscarinic receptor positive allosteric modulators, primary screen, CHO-K1 cells, Fluo-8 calcium fluorescence, 1536-well; 0.088% of 360,000 active; activation, % at 3 µM; CHO-K1 hM1, ACh EC20; 0% = ACh EC20, 100% = maximal ACh; AID 588819, 2011; Muscarinic acetylcholine receptor M1 (Homo sapiens), P11229; in the data active means activation above about 19%, passing the limit was not always enough
* = called active by the depositor.

SMILES | CHRM1 antagonist | CHO-K1 Ca ag | CHRM1 agonist | CHO-K1 Ca antag | CHO-K1 Ca PAM | CHRM1 PAM
CC(=O)Nc1ccc(S(=O)(=O)N2CCc3cc4c(cc3C2C)OCCCO4)cc1 (configuration not stated) | 4.3 | 2.1 | -3.7 | -4.0 | 8.2 | -1.0
O=CC1=C(c2ccccc2)Oc2ccccc2O1 | -9.3 | -0.2 | -6.3 | -5.1 | -0.5 | 3.0
Cc1c(C(=O)OC(C)C(=O)N(C)Cc2ccccc2)oc2ccccc12 (configuration not stated) | -8.2 | 3.9 | -5.2 | -16.9 | 8.5 | 4.3
O=C(NCC1COc2ccccc2O1)C1CCCN(S(=O)(=O)c2cccc3cccnc23)C1 (configuration not stated) | -1.0 | 1.1 | 1.4 | 25.1* | 2.2 | 8.3
CN(C)S(=O)(=O)c1ccc(-c2csc(N/N=C/c3ccc(O)cc3)n2)cc1 | 37.3* | 6.7 | -1.0 | 15.8 | -9.5 | -12.2
O=C(O)CN1CCc2ccccc2C1 | -0.5 | -0.5 | -8.3 | 0.8 | 15.8 | 4.5
CC12CCC(=O)N1C(C(=O)NNC(=O)c1ccccc1)CS2 (configuration not stated) | -0.1 | 0.9 | -1.8 | -2.2 | 3.8 | 1.2
CCN(CC)CCCCN1c2ccccc2Sc2ccccc21 | 100.7* | 12.8 | -6.8 | -3.1 | -7.4 | -27.0
O=C(NCc1cccnc1)C1CCCN(S(=O)(=O)c2cccc3nsnc23)C1 (configuration not stated) | 38.2* | 0.0 | -9.2 | 14.2 | -9.0 | -21.6
Cn1c(CN2CCOCC2)nc2cc(NC(=O)COc3ccccc3)ccc21 | -2.2 | 2.2 | -7.2 | -11.7 | 13.1 | 5.6
CCOC(=O)c1csc(NC(=O)c2ccc(S(=O)(=O)N(CC)CC)cc2)n1 | -5.0 | 15.3* | -2.0 | -10.3 | 14.1 | 7.2
Cc1csc2ncnc(N3CCN(S(=O)(=O)c4cccc(C(F)(F)F)c4)CC3)c12 | 46.5* | 11.1 | 0.6 | 25.7* | -11.4 | -16.0
Cc1cc(Cl)ccc1NC(=S)NCc1ccc(Cl)cc1 | 1.5 | 7.5 | 2.0 | 21.1 | -2.7 | -13.4
[O-][n+]1c2ccccc2[n+]([O-])c2cc(O)ccc21 | -11.5 | 0.4 | -3.0 | -9.7 | -3.5 | 9.2
C[N+]1(CC(=O)OC2CCCCCCCCCCC2)CCCC1 | 68.6* | 2.1 | -15.3 | 0.9 | 13.4 | -38.5
Cc1ccc(-c2csc(NC(=O)CSC3=NCCS3)n2)cc1 | 4.3 | 0.0 | -5.5 | 24.8* | -5.9 | -10.2
C/C(=N\O)c1sc(-c2ccccc2)nc1C | 2.7 | 19.9* | -9.4 | 5.4 | 2.3 | 3.1
CCc1ccc(C(=O)C(C)OC(=O)c2nc3nc(C)cc(C)n3n2)cc1 (configuration not stated) | 1.6 | -0.3 | -1.9 | -1.1 | -15.3 | 5.9
CN(C(=O)CCCN1CCCC1=O)C1CCCN(Cc2ccccc2F)C1 (configuration not stated) | 80.7* | 0.3 | -6.5 | 7.0 | 5.1 | -22.7
O=S(=O)(c1ccccc1)N(CC1CO1)c1cccc2ccccc12 (configuration not stated) | 6.4 | -0.3 | -0.5 | -2.8 | 0.7 | -6.8
Nn1c(SCC(=O)Nc2cccc(Br)c2)nnc1C1CC1 | -8.9 | 0.0 | -5.4 | -12.9 | 6.0 | 5.4
Cc1cc(C)c(NC(=O)c2ccc(CNS(=O)(=O)c3cc(C(F)(F)F)ccc3Cl)cc2)c(C)c1 | -4.9 | 0.6 | -6.4 | -5.5 | 1.0 | -4.3
COc1ccc(S(=O)(=O)N2CCOCC2)cc1NC(=O)c1ccc(=O)[nH]c1 | -9.7 | 0.9 | -2.5 | 54.3* | -2.6 | 6.1
Clc1ccc(OCc2nnc(-c3ccccc3Br)o2)c(Cl)c1 | 0.6 | -0.3 | -1.6 | -3.1 | -9.9 | 3.9
